Each structure is given as a SMILES string. Counter-ions that a name gives are not always drawn. ± gives the standard deviation or the standard deviation of the averaged measurements.

For the first assay, the system named is Danio rerio Tg(wt1b:EGFP) embryo, pronephros. As to the kind of experiment: glomerular separation, fold change vs DMSO control; higher = glomeruli further apart (abnormal). The note with it: 25 µM; exposure: 24-48 hpf. In a few lines: (§1)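 Using a Fiji macro, distances and angles were calculated from 16 reference points set by hand on maximum projections of pronephroi imaged dorsally (470 nm, 10 z-slices) in agarose-filled 96-well plates. The dechorionated Tg(wt1b:EGFP) zebrafish embryos had received 25 μM compound in 0.5% DMSO in HEPES-buffered E3 with 0.003% PTU from 24 to 48 hpf at 28.5°C. Values more than 2 SD from a feature's mean were excluded. Each feature appears as a fold change over the mean of DMSO-treated embryos from the same day.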
In the case of `O=C1c2c(O)cccc2Cc2cccc(O)c21` [Anthralin], the glomerular separation amounted to 0.949 ± 0.28.

Turning to `O=C1OC(CN2CCOCC2)CN1/N=C/c1ccc([N+](=O)[O-])o1` (centres undefined) [Furaltadone hydrochloride], the glomerular separation turned out to be 0.859 ± 0.33.

`COc1ccccc1O` [Guaiacol] came in with a glomerular separation of 1.03 ± 0.3. Same read-out and setting: with `Clc1ccc(COC(Cn2ccnc2)c2ccc(Cl)cc2Cl)cc1` (centres undefined) [Econazole nitrate] the figure was 2.58 ± 1.3.

For the next assay the test system is unchanged. The experiment in a line: glomerular width (mean of left and right), fold change vs DMSO control; higher = wider glomerulus. The note with it: 25 µM; exposure: 24-48 hpf. The method in brief: as §1
The compound `Cc1onc(-c2ccccc2)c1C(=O)N[C@@H]1C(=O)N2[C@@H]1SC(C)(C)[C@@H]2C(=O)O` [Oxacillin sodium] gave a glomerular width of 1 ± 0.087. Same read-out and setting: under `Cc1ccccc1C(OCCN(C)C)c1ccccc1` (centres undefined) [Orphenadrine hydrochloride] stands 1.04 ± 0.013; under `CN[C@@H]1[C@@H](O)[C@@H](O[C@@H]2[C@@H](O)[C@H](O[C@H]3OC(CN)=CC[C@H]3N)[C@@H](N)C[C@H]2N)OC[C@]1(C)O` [Sisomicin sulfate], 1.02 ± 0.043. Regarding `O=C(CCCN1CCC(O)(c2ccc(Br)cc2)CC1)c1ccc(F)cc1` [Bromperidol], the glomerular width stood at 1.03 ± 0.076. Same read-out and setting: with `CCCCC1(COC(=O)CCC(=O)O)C(=O)N(c2ccccc2)N(c2ccccc2)C1=O` [Suxibuzone] the figure was 0.92 ± 0.016.

For the compound `Cc1ccsc1/C=C/C1=NCCCN1C` [Morantel tartrate], the glomerular width is 1.132 ± 0.011. The same measure, in the same setting: under `CN1CCN(c2c(F)cc3c(=O)c(C(=O)O)cn4c3c2SCC4)CC1` [Rufloxacin] stands 0.9236 ± 0.0089; under `Cc1c(NC(=O)c2cccnc2)c(=O)n(-c2ccccc2)n1C` [Nifenazone], 1.03 ± 0.014; under `COC(=O)N/N=C/c1c[n+]([O-])c2ccccc2[n+]1[O-]` [Carbadox], 0.931 ± 0.063. Still for that read-out and setting: under `Cc1cc(O)c(C(=O)N[C@@H](C(=O)N[C@@H]2C(=O)N3C(C(=O)O)=C(CSc4nnnn4C)CS[C@H]23)c2ccc(O)cc2)cn1` [Cefpiramide] stands 0.985 ± 0.089; under `CNCCC=C1c2ccccc2CCc2ccccc21` [Nortriptyline hydrochloride], 0.9614 ± 0.0024; under `NC(=O)OCC(O)COc1ccc(Cl)cc1` (centres undefined) [Chlorphensin carbamate], 0.982 ± 0.071. With `NS(=O)(=O)c1cc2c(cc1C(F)(F)F)NC(Cc1ccccc1)NS2(=O)=O` (centres undefined) [Bendroflumethiazide], the glomerular width was 0.896 ± 0.043. In turn, `Cc1ncc([N+](=O)[O-])n1CCO` [Metronidazole] yielded a glomerular width of 0.928 ± 0.084. The same measure, in the same setting: under `CCOC(=O)C1=C(C)NC(C)=C(C(=O)OCC)C1c1ccccc1/C=C/C(=O)OC(C)(C)C` [Lacidipine] stands 0.671 ± 0.0078; under `CC(=O)OCC(=O)[C@@]12OC(C)(C)O[C@@H]1C[C@H]1[C@@H]3C[C@H](F)C4=CC(=O)C=C[C@]4(C)[C@@]3(F)[C@@H](O)C[C@@]12C` [Fluocinonide], 1.4 ± 0.044; under `CC(=O)N(CC(O)CO)c1c(I)c(C(=O)NCC(O)CO)c(I)c(C(=O)NCC(O)CO)c1I` (centres undefined) [Iohexol], 0.963 ± 0.072. For the compound `COc1c2occc2c(OC)c2c(=O)cc(C)oc12` [Khellin], the glomerular width came out at 1 ± 0.033. The same measure, in the same setting: with `CN1[C@@H]2CC[C@H]1C[C@@H](OC(=O)C(O)c1ccccc1)C2` (mixture of isomers) [Homatropine hydrobromide (R,S)] the figure was 1.06 ± 0.015. Same read-out and setting: with `O=C1C(O)=C([C@H]2CC[C@H](c3ccc(Cl)cc3)CC2)C(=O)c2ccccc21` [Atovaquone] the figure was 0.992 ± 0.027. Same read-out and setting: with `Cn1c(=O)c2c(ncn2CCO)n(C)c1=O` [Etofylline] the figure was 0.951 ± 0.023; with `CCN1CCCC1CNC(=O)c1cc(S(N)(=O)=O)ccc1OC` (centres undefined) [Sulpiride], 1.02 ± 0.023.

In the case of `CC[C@]12CCCN3CCc4c(n(c5ccccc45)[C@@](O)(C(=O)OC)C1)[C@@H]32` [Vincamine], the glomerular width is 0.965 ± 0.01. Still for that read-out and setting: with `CCOc1cc(CC(=O)N[C@@H](CC(C)C)c2ccccc2N2CCCCC2)ccc1C(=O)O` [Repaglinide] the figure was 0.943 ± 0.028; with `CN(C)CCc1c[nH]c2ccc(C[C@H]3COC(=O)N3)cc12` [Zolmitriptan], 0.941 ± 0.034. For `CC(=O)Nc1ccc(OCC(O)CNC(C)C)cc1` (centres undefined) [Practolol], the glomerular width was found to be 0.986 ± 0.081. The same measure, in the same setting: with `Cc1ncc([N+](=O)[O-])n1CC(C)O` (centres undefined) [Secnidazole] the figure was 0.9842 ± 0.0045; with `O=C(COc1ccc(Cl)cc1)N1CCN(Cc2ccc3c(c2)OCO3)CC1` [Fipexide hydrochloride], 0.86 ± 0.031; with `N=C(N)N/N=C/c1c(Cl)cccc1Cl` [Guanabenz acetate], 1.072 ± 0.01. `NS(=O)(=O)Cc1noc2ccccc12` [Zonisamide]: the glomerular width was found to be 1 ± 0.059.

Compound `CCC(=O)O[C@@H](O[P@](=O)(CCCCc1ccccc1)CC(=O)N1C[C@H](C2CCCCC2)C[C@H]1C(=O)O)C(C)C` [Fosinopril] came in with a glomerular width of 1.01 ± 0.023. On the same count and under the same terms, with `Nc1ncnc2c1ncn2[C@@H]1O[C@H](CO)[C@@H](O)[C@@H]1O` [Vidarabine] the figure was 1.06 ± 0.023; with `Cn1c(=O)c2[nH]cnc2n(C)c1=O` [Aminophylline], 0.992 ± 0.021. Compound `Cc1nnc(NS(=O)(=O)c2ccc(N)cc2)s1` [Sulfamethizole] came in with a glomerular width of 1.06 ± 0.087. On the same count and under the same terms, with `CN(C)CCC=C1c2ccccc2COc2ccccc21` [Doxepin hydrochloride] the figure was 0.99 ± 0.035; with `CN(C)[C@@H]1C(O)=C(C(N)=O)C(=O)[C@@]2(O)C(O)=C3C(=O)c4c(O)cccc4[C@@](C)(O)[C@H]3C[C@@H]12` [Tetracycline hydrochloride], 1.06 ± 0.042. For the compound `O=C1c2c(O)cccc2Cc2cccc(O)c21` [Anthralin], the glomerular width came to 0.986 ± 0.02.

`O=C1OC(CN2CCOCC2)CN1/N=C/c1ccc([N+](=O)[O-])o1` (centres undefined) [Furaltadone hydrochloride] came in with a glomerular width of 1.1 ± 0.021. On to `COc1ccccc1O` [Guaiacol], for which the glomerular width was 1.007 ± 0.0036. On the same count and under the same terms, with `Clc1ccc(COC(Cn2ccnc2)c2ccc(Cl)cc2Cl)cc1` (centres undefined) [Econazole nitrate] the figure was 0.9791 ± 0.0056.

The values are drawn from the supplement of paper PMC7366291.
